Screening data (PubChem BioAssay)
Rows were chosen to be rich in hits. Some 19% of all compounds tested hit in one or more screens of this group.
HT1080 IDH1KD tx – qHTS for induction of synthetic lethality in tumor cells producing 2HG: qHTS for the HT-1080-IDH1KD cell line. HT-1080 IDH1 knockdown viability, ATP luminescence, 48 h. Potency, µM (titrated, usually from 46.1 µM), for inactives: at the top dose activity, negative = toxicity, most hits filed as cytotoxic. 360,000 tested, 2% active. AID 686971, 2013;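 note: potency is the fitted concentration of half-maximal effect; 0% = DMSO wells and -100% = cell-free medium wells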
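Luminescent ATP read-out (CellTiter-Glo, 10 min at room temperature) after 48 h compound exposure at 37 °C gave viability of IDH1-knockdown HT-1080 cells. Activity was normalised to DMSO and cell-free wells, then fitted as concentration-response curves.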
DT40 TDP1 CPT – qHTS for Inhibitors of human tyrosyl-DNA phosphodiesterase 1 (TDP1): qHTS in cells in presence of CPT | AID 686979, 2013 | chicken DT40 Tdp1-/-;hTDP1 cells + 20 nM CPT, ATP luminescence, 48 h | Potency, µM (highest dose often 46.2 µM), for the others: at the highest dose activity change, negative = growth inhibition, usual class: inhibitors | 420,000 tested, 12% active; note: potency is the fitted concentration of half-maximal effect; nearly all actives have a fitted effect of over 55% in size
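Cell growth measured by CellTiter-Glo luminescence after a minimum 48 h, 37 C compound exposure with 20 nM CPT in Tdp1-knockout DT40 cells stably expressing hTDP1, seeded 400/well; qHTS titration format.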
IL1B secr inh – qHTS for Inhibitors of Inflammasome Signaling: IL-1-beta AlphaLISA Primary Screen. 360,000 tested, 4.7% active. AID 743279, 2014. THP-1 LPS/ATP IL-1B secretion, AlphaLISA, 16 h; hits give low values. activity change, % at 57.5 µM; in the data active = activity change below about -50%; inconclusive = mostly about -30% to -49%
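THP-1 cells pretreated 1 hr with compounds (up to 57.5 uM final), then stimulated with LPS (250 ng/mL final) plus ATP (1.25 mM final); secreted IL-1B measured by AlphaLISA after 16 hr, decreased signal indicating inhibition.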
TDP1 cell noCPT – qHTS for Inhibitors of human tyrosyl-DNA phosphodiesterase 1 (TDP1): qHTS in cells in absence of CPT | DT40 Tdp1-/- hTDP1 cells, no CPT, ATP luminescence, 48 h | Potency, µM (highest dose often 46.2 µM), inactives show top-dose activity change, negative = growth inhibition, hits mostly inhibitors | 420,000 tested, 15% active | AID 686978, 2013; note: potency is the fitted concentration of half-maximal effect; nearly all actives have a fitted effect of over 55% in size
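Seeded 400 DT40-hTDP1 cells/well (vehicle DMSO, no 20 nM CPT); pinned compounds; ≥48 hr at 37 °C; CellTiter-Glo luminescence as viability measure.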
HT1080-NT tox – qHTS for induction of synthetic lethality in tumor cells producing 2HG: qHTS for the HT-1080-NT fibrosarcoma cell line; HT-1080-NT fibrosarcoma viability, CellTiter-Glo ATP luminescence, 48 h; Potency, µM (doses to about 46.1 µM), inactives show top-dose activity, negative = less viability, usual class: cytotoxic; 360,000 tested, 1.6% active; AID 686970, 2013;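 note: NT is the 2HG producing partner of a matched IDH1 knockdown line; potency is the fitted concentration of half-maximal effect; 0% = DMSO-treated cells and -100% = media-only wells without cells; nearly all actives have a fitted effect of over 55% in size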
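Viability by CellTiter-Glo luminescence after 48 h compound exposure at 37C of HT-1080-NT cells (750/well, RPMI, 5% FBS). % activity scaled between DMSO wells and medium-only wells, then curve-fitted and categorized by curve class.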
* hit, by the source's call; ? = inconclusive; nt = no result given; [ ] = another dose, or the depositor's remark. Unless noted, calls come from the whole dose curve; as a rule, active = well fitted curve in the direction sought with a large enough effect; inconclusive = small, poorly fitted or top-dose-only effect, or another doubt; inactive = no such curve, though single readings can be large; an effect the other way counts as inactive or inconclusive. Unless noted, % is set by controls: 0 for no effect and ±100 for the full control effect.

SMILES | HT1080 IDH1KD tx | DT40 TDP1 CPT | IL1B secr inh | TDP1 cell noCPT | HT1080-NT tox
COc1ccc(-c2coc3cc(OC(C)=O)c(OC)cc3c2=O)cc1 | 2% | -1% | 8 | -20% | 10%
COc1ccc(CCNC(=O)C2CC(c3cccc([N+](=O)[O-])c3)=NO2)cc1 (stereo not given) | 5% | -19% | -4 | ? | 12%
O=C(NC(=S)N1CCN(C2CCCCC2)CC1)c1ccccc1 | 12% | 1% | -2 | -26% | 2%
OC(Cc1cccc(Br)c1)c1ncc(-c2cccc(C(F)(F)F)c2)[nH]1 (stereo not given) | ? | ? | -8 | 16µM* | ?
O=C(NCc1ccccc1Cl)C1CCCN(c2nc3ccccc3n3cccc23)C1 (stereo not given) | nt | 18µM* | nt | 21µM* | nt
COc1ccc2c(c1)C(=O)N1[C@H]3c4cc(C)ccc4OC[C@@H]3[C@H](c3ccccc3)[C@]1(C)C(=O)N2 | ? | 7.3µM* | -66* | 10µM* | ?
CN(CCC#N)C(=O)COC(=O)c1ccccc1C(=O)c1ccc(Cl)c([N+](=O)[O-])c1 | 16µM* | 16µM* | -106* | ? | 10µM*
Cc1ccc(Nc2nc(NCCO)nc3c2cnn3C)cc1Cl | -1% | 21µM* | 9 | 15µM* | -10%
CSc1nnc(-c2sccc2OCc2ccc(C)cc2)n1C | ? | ? | 9 | ? | -2%
Cc1cccc(N2CCN(C(=O)c3cc4c(=O)n(C)c5ccccc5c4n3C)CC2C)c1 (stereo not given) | -18% | 18µM* | -24 | 9.2µM* | -12%
O=C(Nc1ncc([N+](=O)[O-])s1)c1ccc2c(c1)OCO2 | 16µM* | ? | -12 | 18µM* | 15µM*
COc1ccc(C2/C(=C(/O)c3ccc(F)cc3)C(=O)C(=O)N2c2ccccn2)cc1OC (stereo not given) | 4% | ? | -4 | 23µM* | 7%
c1ccc2c(c1)COc1c3ncccc3nn1-2 | -2% | -24% | ? | ? | -16%
Cc1oc(C)c2c(=O)cc(-c3ccc4c(c3)OCO4)cc(OC(=O)c3ccccc3Br)c12 | nt | 16µM* | nt | ? | nt
CCc1nc2ccc(C(=O)NC3CCN(Cc4ccccc4)CC3)cn2c1N(C)Cc1cccs1 | ? | ? | -52* | 16µM* | ?
COc1ccc(CCNC(=O)C/C(C)=N/NC(=O)C23CC4CC(CC(C4)C2)C3)cc1OC | ? | ? | -10 | 7.3µM* | -30%
c1ccc(COC2CCCN(Cc3nc(-c4cnccn4)no3)C2)nc1 (stereo not given) | 2% | -3% | 8 | 17% | 7%
Cc1cc(OCC(=O)N[C@@H](Cc2ccccc2)c2nc3ccccc3[nH]2)ccc1Cl | -26% | -10% | 21 | ? | -27%
CCOc1cc(C=C(C#N)C#N)ccc1Oc1ccc([N+](=O)[O-])cn1 | -3% | 18µM* | -29 | 13µM* | 0%
Cc1ccc(N2CCn3c2nc2c3c(=O)n(CCCc3ccccc3)c(=O)n2C)cc1C | nt | -25% | nt | -29% | nt
COc1ccc(NC(=O)CSc2nncs2)cc1S(=O)(=O)N1CCCCC1 | -4% | -20% | -10 | 5% | 3%
CCOC(=O)C1=C(CNCc2ccc(Cl)cc2)NC(=O)NC1c1ccccc1 (stereo not given) | nt | -7% | nt | ? | nt
O=C1CCCN1CC(O)CS(=O)(=O)c1ccccc1 (stereo not given) | -4% | -12% | 15 | -5% | 4%
CC(C)(C)C1CCc2c(sc3ncn(N)c(=N)c23)C1 (stereo not given) | ? | 16µM* | -75* | 6.5µM* | -30%
